Here are results for 24 compounds from PubChem BioAssay (Tox21).

SMILES strings stand for the structures. Inconclusive results are not listed. Where a call stands in place of a potency, no number is given. Calls of active or inactive are those of the source. Unless noted, calls come from the whole dose curve; as a rule, active = well fitted curve in the direction sought with a large enough effect in the repeat runs; inconclusive = weak or mixed curves; inactive = no such curve, though single readings can be large; an effect the other way counts as inactive or inconclusive.

One assay concerns the target Androgen receptor (Homo sapiens) (UniProt P10275). Put plainly: qHTS assay to identify small molecule antagonists of the androgen receptor (AR) signaling pathway (AID 743035; active = well fitted inhibition curve with a large enough effect in the signal ratio in the repeat runs, not every such curve was filed as active; the % refers to the signal ratio). The following applies: HEK293 AR-UAS-bla, R1881-stimulated, beta-lactamase FRET, 16 h; series mostly up to 58.5 µM. The gist of the method:
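Cell line: GeneBLAzer AR-UAS-bla GripTite (HEK293). Stimulus: R1881 added after compound. Exposure: 16 h, 37C, 5% CO2. Readout: LiveBLAzer B/G FRET fluorescence after 2 h at room temperature.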
With `C=CCOC(=O)CCCCCC`, the result was inactive.

Take `CC(C)COC(=O)c1ccccc1`: the compound was classed as inactive.

For `CC(Oc1cc(Cl)ccc1Cl)C(=O)O` (centres undefined), the compound was classed as inactive.

The target is the same in another assay. Put plainly: qHTS assay to identify small molecule agonists of the androgen receptor (AR) signaling pathway using the MDA cell line (AID 743040; note: nearly all actives have a fitted effect of over 20% in size). The conditions noted are these: MDA-kb2 AR-luc cells, MMTV luciferase, 16 h; series mostly up to 70.3 µM. The gist of the method:
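Luminescence from ONE-Glo, read after 30 min at room temperature, reflects MMTV-driven luciferase in MDA-kb2 cells (AR- and GR-responsive). Treatment lasted 16 h at 37C, 0% CO2.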
On the technique in general: In qHTS, concentration-response curves come from the screen itself.
On to `C=CCOC(=O)CCCCCC`, for which the Potency entry is “inactive”.

Consider `Nc1nc(-c2ccccc2)c(Br)c(=O)[nH]1`, for which the Potency result is “inactive”.

As for `CC(C)COC(=O)c1ccccc1`, the Potency entry was “inactive”.

For `CC(Oc1cc(Cl)ccc1Cl)C(=O)O` (centres undefined), the Potency entry is “inactive”.

System in the next assay: not listed separately
The experiment in a line: qHTS assay to identify small molecule antagonists of the androgen receptor (AR) signaling pathway using the MDA cell line - cell viability counter screen (AID 743041; note: nearly all actives have a fitted effect of over 45% in size). The conditions noted are these: MDA-kb2 viability, CellTiter-Fluor, 16 h, cells co-treated with R1881 androgen agonist; series mostly up to 70.3 µM. An outline of the steps:
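Viability counter screen run alongside the AR antagonist reporter: cells seeded 5 h before compound, R1881 added, 16 h incubation at 37C without CO2, fluorescent CellTiter-Fluor signal quantified.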
With `C=CCOC(=O)CCCCCC`, the Potency entry is “inactive”.

As to `O=[N+]([O-])c1c(Cl)cc(Cl)cc1Cl`, the Potency result was “inactive”.

With `O=C1OCCO1`, the Potency entry is “inactive”.

On to `CC1CCc2c(N3CCC(O)CC3)c(F)cc3c(=O)c(C(=O)O)cn1c23` (centres undefined), for which the Potency entry is “inactive”.

Take `Nc1nc(-c2ccccc2)c(Br)c(=O)[nH]1`: the Potency result is “inactive”.

Consider `CCC(C)C(=O)OCCc1ccccc1` (centres undefined), for which the Potency result was “inactive”.

Consider `CC(=O)O[Si](C)(OC(C)=O)OC(C)=O`, for which the Potency result was “inactive”.

As to `CCCCCC/C=C/C(=O)OC`, the Potency entry was “inactive”.

As to `NCc1ccc(S(N)(=O)=O)cc1`, the Potency entry is “inactive”.

Consider `Cc1ccccc1C(N)=O`, for which the Potency result is “inactive”.

With `[O]=[Mo](=[O])=[O]`, the Potency result was “inactive”.

`O=NN(CCCl)C(=O)NC1CCCCC1`: the Potency entry is “inactive”.

Regarding `CCCCCc1cccc(=O)o1`, the Potency entry was “inactive”.

For the compound `CC(C)COC(=O)c1ccccc1`, the Potency entry was “inactive”.

For the compound `CCCCCC(C)O` (centres undefined), the Potency result was “inactive”.

As to `CC(C)=CCC/C(C)=C/COC=O`, the Potency result was “inactive”.

As to `CC(=O)CCc1ccc(OC(C)=O)cc1`, the Potency entry is “inactive”.

Turning to `CC(=O)CCC1=C(C)CCCC1(C)C`, the Potency result was “inactive”.

Consider `Cc1ncc([N+](=O)[O-])n1CC(C)O` (centres undefined), for which the Potency entry is “inactive”.

On to `CC(=O)Nc1ccc(OC(=O)c2ccccc2OC(C)=O)cc1`, for which the Potency entry was “inactive”.

Turning to `CC/C=C\CCOC(=O)c1ccccc1O`, the Potency entry was “inactive”.

As to `C=CCCCCCCCCC(=O)OCCCC`, the Potency entry is “inactive”.

As to `CC(O)COC(C)(C)C` (centres undefined), the Potency result is “inactive”.

For the compound `CC(Oc1cc(Cl)ccc1Cl)C(=O)O` (centres undefined), the Potency result was “inactive”.

In a further assay the target is Androgen receptor (Homo sapiens) (UniProt P10275). The experiment in a line: qHTS assay to identify small molecule antagonists of the androgen receptor (AR) signaling pathway using the MDA cell line (AID 743042; note: nearly all actives have a fitted effect of over 55% in size). The conditions noted are these: MDA-kb2 AR-luc, MMTV luciferase, R1881 antagonist, 16 h; series mostly up to 70.3 µM. An outline of the steps: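 MDA-kb2 cells (human breast carcinoma, stably carrying an MMTV-luciferase reporter responsive to AR and GR) were plated at 3,000 cells/well and preincubated 5 hr at 37C, then given compound plus R1881 agonist for 16 h. ONE-Glo luminescence was read.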
Chain of Androgen receptor (Homo sapiens) (P10275 whole entry, looked up): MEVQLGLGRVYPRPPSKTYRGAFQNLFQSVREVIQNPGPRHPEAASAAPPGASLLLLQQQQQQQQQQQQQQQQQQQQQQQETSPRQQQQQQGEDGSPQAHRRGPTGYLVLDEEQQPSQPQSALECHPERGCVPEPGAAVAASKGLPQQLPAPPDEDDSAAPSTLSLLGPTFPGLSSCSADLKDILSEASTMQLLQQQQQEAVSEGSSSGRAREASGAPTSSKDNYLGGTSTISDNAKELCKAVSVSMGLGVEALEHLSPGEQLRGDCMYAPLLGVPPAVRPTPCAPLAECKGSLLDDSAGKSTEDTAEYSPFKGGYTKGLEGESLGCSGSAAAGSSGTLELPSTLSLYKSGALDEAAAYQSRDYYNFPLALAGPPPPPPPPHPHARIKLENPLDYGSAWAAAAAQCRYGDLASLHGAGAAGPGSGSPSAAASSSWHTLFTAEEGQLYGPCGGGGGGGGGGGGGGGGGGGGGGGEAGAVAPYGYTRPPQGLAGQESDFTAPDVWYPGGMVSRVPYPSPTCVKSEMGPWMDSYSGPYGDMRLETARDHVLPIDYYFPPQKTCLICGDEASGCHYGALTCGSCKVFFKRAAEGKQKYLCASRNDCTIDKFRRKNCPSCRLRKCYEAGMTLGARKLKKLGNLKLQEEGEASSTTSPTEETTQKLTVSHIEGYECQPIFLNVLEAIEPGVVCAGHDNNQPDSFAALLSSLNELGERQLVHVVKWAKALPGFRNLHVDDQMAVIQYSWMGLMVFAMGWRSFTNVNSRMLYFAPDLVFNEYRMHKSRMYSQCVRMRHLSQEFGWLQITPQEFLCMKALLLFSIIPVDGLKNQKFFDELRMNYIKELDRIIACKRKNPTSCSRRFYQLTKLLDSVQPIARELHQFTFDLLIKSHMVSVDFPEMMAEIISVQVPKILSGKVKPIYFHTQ
For `C=CCOC(=O)CCCCCC`, the outcome was inactive.

As to `CC(C)COC(=O)c1ccccc1`, the compound was called inactive.

For `CC(Oc1cc(Cl)ccc1Cl)C(=O)O` (centres undefined), the compound was classed as inactive.
